“And” between values parts separate entries of the source, which are not always exact repeats. Identical values can stand only once. Counter-ions that a name gives are not always drawn.
Key:
Assay in all cases: Euclidean distance of Cell Painting phenotypic profile (signed KS, 77 features) to DMSO centroid (dimensionless distance); 5 or 10 uM (library dependent); higher = stronger phenotypic change vs DMSO (phenoactivity)
Conditions in all cases: 48 h
786-O = system: 786-O
How it was run: (§1)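 Five cancer lines, together with a healthy fibroblast line, received library compounds for 48 h at a library-dependent 10 or 5 uM and 0.1% DMSO final. Harmony then derived 77 features from confocal 20X images (9 fields/well) of the stained cells, scoring each as a signed Kolmogorov-Smirnov statistic against same-plate vehicle wells. After plate-position correction, correlation weighting and replicate averaging at the top dose, phenoactivity was taken as each profile's Euclidean distance to the median vehicle profile.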

A549 = system: A549
How it was run: as §1

DU145 = system: DU145
How it was run: as §1

FB = system: FB
How it was run: as §1

HEPG2 = system: HEPG2
How it was run: as §1

OVCAR4 = system: OVCAR4
How it was run: as §1

SMILES	Euclidean distance (786-O)	Euclidean distance (A549)	Euclidean distance (DU145)	Euclidean distance (FB)	Euclidean distance (HEPG2)	Euclidean distance (OVCAR4)
Cc1ccc(F)c(NC(=O)Nc2ccc(-c3cccc4[nH]nc(N)c34)cc2)c1 [Linifanib (ABT-869)]	1.23	2.53	1.64	1.81	4.87	1.29
Cn1cc(/C=C2\C(=O)Nc3cccnc32)c2ccccc21	0.739	1.41	1.16	1.5	0.771	1.53
CCC[C@H](NC(=O)[C@@H]1[C@H]2CCC[C@H]2CN1C(=O)[C@@H](NC(=O)[C@@H](NC(=O)c1cnccn1)C1CCCCC1)C(C)(C)C)C(=O)C(=O)NC1CC1 [Telaprevir (VX-950)]	1.35	1.63	1.2	0.968	0.621	1.3
CNCc1ccc(-c2[nH]c3cc(F)cc4c3c2CCNC4=O)cc1	1.61	1.12	0.651	1.66	1.33	1.23
C[C@H](NC(=O)C(=O)Nc1ccccc1C(C)(C)C)C(=O)N[C@@H](CC(=O)O)C(=O)COc1c(F)c(F)cc(F)c1F [Emricasan]	1.44	0.567	0.769	0.936	0.32	0.99
Cc1cc(-c2ncc(CC(=O)Nc3ccc(-c4cnccn4)cn3)cc2C)ccn1	1.05	1.24	0.884	0.878	0.741	0.931
CCn1cc(C(=O)O)c(=O)c2cc(F)c(N3CCNCC3)nc21 [Enoxacin Sesquihydrate]	1.35	1.38	0.79	0.738	0.516	1.19
Cc1cc(C)nc(O)n1.O=C(Nc1ccc([N+](=O)[O-])cc1)Nc1ccc([N+](=O)[O-])cc1 [Nicarbazin]	1.37	1.24	0.953	1.62	0.833	1.15
O=C(Nc1cccc2cccnc12)c1ccc(N2C(=O)[C@@H]3[C@H](C2=O)[C@@H]2C=C[C@H]3C2)cc1 [IWR-1-endo]	1	1.06	1.39	1.64	1.53	1.54
O=C(O)CCC(=O)c1ccc(-c2ccccc2)cc1 [Fenbufen]	0.582	1.6	0.988	0.916	0.887	1.11
CC(C)(Oc1ccc(C(=O)c2ccc(Cl)cc2)cc1)C(=O)O [Choline Fenofibrate]	0.954	0.724	0.985	1.28	0.32	0.848
CO[C@@H]1[C@H](OC(=O)/C=C/C=C/C=C/C=C/C(=O)O)CC[C@]2(CO2)[C@H]1[C@@]1(C)O[C@@H]1CC=C(C)C [Fumagillin]	2.75	2.91	4.57	2.95	1.89	3.29
COc1ccc([C@H]2CNC(=O)C2)cc1OC1CCCC1 [S- (+)-Rolipram]	1.12	1.46	1	0.792	1.24	1.49
CC(C)(O)CC[C@@H](O)[C@](C)(O)[C@H]1CC[C@@]2(O)C3=CC(=O)[C@@H]4C[C@@H](O)[C@@H](O)C[C@]4(C)[C@H]3CC[C@]12C [20-Hydroxyecdysone]	0.539	1.05	1.19	1.28	1.06	1.08
CCCCC(C)(O)C/C=C/[C@H]1[C@H](O)CC(=O)[C@@H]1CCCCCCC(=O)OC (mixture of isomers) [Misoprostol]	1.2	0.849	1.06	1.07	0.553	1.08
O=C(O[C@H]1CN2CCC1CC2)N1CCc2ccccc2[C@@H]1c1ccccc1 [Solifenacin succinate]	1.31	1.56	1.17	2.68	2.17	1.98
Cc1cc(O)cc(C)c1Cl [Chloroxylenol]	0.814	0.825	1.13	0.9	0.668	0.718
CCOC(=O)Nc1ccc(NCc2ccc(F)cc2)nc1N [Flupirtine maleate]	1.54	3.24	1.53	1.25	0.854	1.37
O=[N+]([O-])c1cncn1CCN1CCOCC1 [Nimorazole]	0.827	0.551	1.21	0.76	1.18	0.937
COC(c1ccccc1)(c1ccccc1)[C@H](Oc1nc(C)cc(C)n1)C(=O)O [Ambrisentan]	1.45	0.738	1.17	0.718	2.03	1.52
CC1(C)OCCn2c1nc1c(N3CCOCC3)nc(-c3cnc(N)nc3)nc12	2.79	2.94	2.05	4.44	2.32	2.93
O=C(O)CCCC[C@@H]1SC[C@@H]2NC(=O)N[C@@H]21 [Biotin (Vitamin B7)]	0.776	0.871	0.982	0.902	0.533	1.23
Cc1cccc(Nc2ccncc2S(=O)(=O)NC(=O)NC(C)C)c1 [Torsemide]	0.608	0.66	0.572	0.798	0.917	0.866
O=C(N/N=C/c1ccc(O)c(O)c1)c1cc2ccccc2cc1O [Dynasore]	0.917	1.21	0.791	0.928	1.13	0.791

SMILES	Euclidean distance (786-O)	Euclidean distance (A549)	Euclidean distance (DU145)	Euclidean distance (FB)	Euclidean distance (HEPG2)	Euclidean distance (OVCAR4)
c1ccc2c(c1)CCCC2C1=NCCN1 (stereo not drawn) [Tetryzoline]	1.41	0.369	0.804	1.09	0.572	0.896
CN1C(CCl)Nc2cc(Cl)c(S(N)(=O)=O)cc2S1(=O)=O (stereo not drawn) [Methyclothiazide]	1.01	0.722	0.72	0.776	0.485	1.52
CN1C(=O)C(Cc2c[nH]c3ccccc23)NC1=S (stereo not drawn) [Necrostatin-1]	1.05	1.61	1.1	0.994	0.953	1.55
CC(=O)OC(C)C[N+](C)(C)C (stereo not drawn) [Methacholine chloride]	0.977	1.02	1.24	0.67	0.576	1.45
OCc1ccccc1 [Benzyl alcohol]	1.29	0.876	0.897	1.21	1.52	1.19
Cc1cc(O)c(C(=O)N[C@@H](C(=O)N[C@@H]2C(=O)N3C(C(=O)O)=C(CSc4nnnn4C)CS[C@H]23)c2ccc(O)cc2)cn1 [Cefpiramide sodium]	0.849	1.35	1.94	1.17	0.51	0.977
Cn1cc(C2=C(c3cccc(N)c3)C(=O)NC2=O)c2ccccc21	3.84	2.48	2.97	1.8	1.6	3.79
O=C(O)c1cc(=O)c2c(OCC(O)COc3cccc4oc(C(=O)O)cc(=O)c34)cccc2o1 [Disodium Cromoglycate]	0.952	0.486	1.78	1.02	0.769	1.05
N=C(N)NCCC[C@H](N)C(=O)O [L-Arginine HCl (L-Arg)]	1.3	0.522	0.828	0.796	0.566	1.14
C=CC(=O)N1CCC([C@@H]2CCNc3c(C(N)=O)c(-c4ccc(Oc5ccccc5)cc4)nn32)CC1 [Zanubrutinib (BGB-3111)]	1.58	1.45	2.15	1.57	0.671	1.72
CCOc1ccn(-c2ccc(F)cc2)c(=O)c1C(=O)Nc1ccc(Oc2ccnc(N)c2Cl)c(F)c1	1.2	3.4	1.66	2.27	1.66	2.55
C[C@@H](O[C@H]1OCCN(Cc2n[nH]c(=O)[nH]2)[C@H]1c1ccc(F)cc1)c1cc(C(F)(F)F)cc(C(F)(F)F)c1 [Aprepitant]	1.15	1.83	0.905	1.05	1.43	1.3
CN1CCN(Cc2ccc(Nc3ncc(Cl)c(Nc4ccccc4S(=O)(=O)N(C)C)n3)cc2)CC1	3.04	3.57	3.22	2.93	2.81	3.88
Clc1ccc(C(Cn2ccnc2)OCc2csc3c(Cl)cccc23)c(Cl)c1 (stereo not drawn) [Sertaconazole nitrate]	1.47	1.42	1.2	1.26	0.627	1.61
CC(C)NNC(=O)c1ccncc1 [Iproniazid]	1.02	0.606	0.811	1.08	0.379	1.18
O=C(O)c1cccnc1 [Nicotinic Acid]	1.53	0.435	1.08	0.953	1.92	1.03
C#CCC(Cc1cnc2nc(N)nc(N)c2n1)c1ccc(C(=O)N[C@@H](CCC(=O)O)C(=O)O)cc1 (stereo partly drawn) [Pralatrexate]	1.51	2.98	0.922	1.25	1.73	2.44
C[C@H]1[C@H](C)CC[C@]2(C(=O)O)CC[C@]3(C)C(=CC[C@@H]4[C@@]5(C)C[C@@H](O)[C@H](O)[C@@](C)(CO)[C@@H]5CC[C@]43C)[C@H]12 [Asiatic Acid]	0.996	0.839	1.11	1.04	1.24	0.885
CC(=O)c1c(C)c2cnc(Nc3ccc(N4CCNCC4)cn3)nc2n(C2CCCC2)c1=O	5.92 and 5.88	3.42 and 3.04	5.03 and 4.42	6.3 and 5.78	5.39 and 4.73	5.52 and 5.47
C[C@]12CCC(=O)C=C1C=C[C@@H]1[C@@H]2CC[C@@]2(C)[C@H]1CC[C@@]21CCC(=O)O1 [Canrenone]	1.64	0.961	1.1	1.33	1.24	1.05
O=C(NC(Cc1cc(=O)[nH]c2ccccc12)C(=O)O)c1ccc(Cl)cc1 (stereo not drawn) [Rebamipide]	1.17	1.17	1.29	0.77	1.97	1.06
Cc1ccc(Nc2nccc(N(C)c3ccc4c(C)n(C)nc4c3)n2)cc1S(N)(=O)=O	2.42	2.34	1.99	2.87	1.93	1.6
COCCOC(=O)C1=C(C)NC(C)=C(C(=O)OC(C)C)C1c1cccc([N+](=O)[O-])c1 (stereo not drawn) [Nimodipine]	1.59	1.37	1.08	1.08	1.96	1.09
C[C@@H]1O[C@@H](OC[C@H]2O[C@@H](Oc3c(-c4ccc(OCCO)c(OCCO)c4)oc4cc(OCCO)cc(O)c4c3=O)[C@H](O)[C@@H](O)[C@@H]2O)[C@H](O)[C@H](O)[C@H]1O [Troxerutin]	1.35	0.502	0.751	0.834	0.509	0.81

Source: the supplement of paper PMC10127200
